Compounds with a hit are over-represented: about 8.1% of the library has one in this group of screens.
PINK1 expr mod: A Quantitative High throughput Screen to Identify Chemical Modulators of PINK1 Expression | PINK1 immunofluorescence, high-content cytometry, 24 h | 410,000 tested, 0.2% active | Potency, µM (titrated, usually from 76.6 µM), for inactives: at the top dose activation (PINK1 increase), actives largely listed as activators; active means well fitted activation curve with a large enough effect; inconclusive means small, poorly fitted or top-dose-only effect; cell line not stated here; further: % of control where 0% means no effect; nearly all actives have a fitted effect of over 65% in size
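Decision-based qHTS: stable cells, 24 h exposure to five compound concentrations, CCCP as control. Fixed cells stained for PINK1 plus nuclear, mitochondrial and cell markers, cytometer read.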
VP16 counter: VP16 counterscreen qHTS for inhibitors of ROR gamma transcriptional activity; Drosophila S2 Gal4-VP16 UAS-luciferase, luminescence, 20 h; Potency, µM (top dose mostly 53.6 µM), without a hit: top-dose activity, negative = inhibition, usual class: inhibitors; 310,000 tested, 3.5% active; AID 2546, 2010;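 further: Gal4-VP16 expression switched on by copper sulfate through the metallothionein promoter; on the % scale 0 is the no-effect control and ±100 the full control effect; nearly all actives have a fitted effect of over 50% in size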
ClpP mod: qHTS Assay for Activators of ClpP; ATP-dependent Clp protease proteolytic subunit (Bacillus subtilis (strain 168)), P80244; Potency, µM (titrated, usually from 57.5 µM), without a hit: at the highest dose activity change, negative = active; purified B. subtilis ClpP, FRET peptide cleavage, 20 min; 340,000 tested, 1.9% active; active means well fitted falling curve with a large enough effect; inconclusive means small, poorly fitted or top-dose-only effect; inactive means no such curve, though single readings can be large or run the other way; further: the source files actives as falling curves though it sought activators and does not explain the sign; nearly all actives have a fitted effect of over 65% in size
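ClpP 10 microg/mL final, pH 8 Tris/KCl buffer with BSA, glycerol, Tween-20; compound pinned in; FRET-FV substrate; RT 20 min; Ex320/Em430; ΔFRET vs ADEP 5.8 microM, DMSO, no enzyme.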
Epigenetic reg: Quantitative High-Throughput Screen for Regulators of Epigenetic Control; murine LDR cells, GFP reporter derepression, 30 h; Potency, µM (top dose mostly 53.9 µM), for inactives: top-dose GFP activation, actives largely listed as activators; 280,000 tested, 0.2% active; further: % of control where 0% means no effect; nearly all actives have a fitted effect of over 60% in size
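GFP-positive cell count by laser-scanning cytometry (objects 20–120 um) after 30 h, 37 C compound exposure of murine LDR cells; reporter is CMV-GFP integrated at a silenced locus, inducible by HDAC or DNMT inhibitors.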
RORg inh: qHTS for inhibitors of ROR gamma transcriptional activity; Potency, µM (titrated, usually from 53.6 µM), for inactives: at the top dose activity change, negative = inhibition, most hits filed as inhibitors; AID 2551, 2010; 310,000 tested, 5.4% active; Drosophila S2 Gal4-RORgamma UAS-luciferase reporter, 20 h; Nuclear receptor ROR-gamma (Mus musculus), P51450; further: on the % scale 0 is the no-effect control and ±100 the full control effect; nearly all actives have a fitted effect of over 60% in size
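Drosophila S2 cells stably expressing Gal4-DBD/mouse RORγ fusion under metallothionein promoter plus UAS-luciferase; compound 1 h, then 700 uM CuSO4 induction for 20 h at ambient temperature; inhibition read as reduced luminescence.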
Sfp PPTase inh: qHTS Assay for Inhibitors of Bacillus subtilis Sfp phosphopantetheinyl transferase (PPTase). 4'-phosphopantetheinyl transferase ffp (Bacillus subtilis), Q9F4F7. Biochemical Sfp PPTase activity, qHTS. Potency, µM, for the others: largest response in the series, negative = inhibition, actives largely listed as inhibitors. 310,000 tested, 3.5% active;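 further: the enzyme is Sfp with the accession as filed and its product quenches rhodamine fluorescence; 0% = enzyme reaction without inhibitor and -100% = no enzyme wells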
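Fluorescence-quenching assay with 15 nM Sfp, 5 uM rhodamine-CoA and 12.5 uM BHQ-2-labelled ybbR peptide in pH 7.6 Hepes/MgCl2 buffer. Enzyme was pre-incubated with compound for 15 min at room temperature. Rate was taken from the 30-min fluorescence change (525/598 nm).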
Starred values were filed as active, the others as inactive; ? = inconclusive; / = no result shown; [ ] = dose if it differs, or a comment. Unless noted, the call rests on the fitted dose curve; in most records, active means well fitted curve in the direction sought with a large enough effect; inconclusive means small, poorly fitted or top-dose-only effect, or another doubt; inactive means no such curve, though single readings can be large; an effect the other way counts as inactive or inconclusive. Potency means the concentration at half of the fitted maximal effect.

SMILES	PINK1 expr mod	VP16 counter	ClpP mod	Epigenetic reg	RORg inh	Sfp PPTase inh
CC(=O)c1ccc(N2C(=O)C3C(C2=O)C(C(=O)c2ccc(Cl)cc2)N2CCCC32)cc1 (stereo not drawn)	0%	-24%	0%	4%	?	22µM*
CCOC(=O)N1CCC(NC(=O)c2ccc3c(c2)N(Cc2ccc(Cl)cc2)C(=O)c2ccccc2S3=O)CC1 (stereo not drawn)	5%	/	-2%	0%	/	/
CCc1ccc(OCC2c3cc(OC)c(OC)cc3CCN2C(=O)Cc2ccc(OC)c(OC)c2)cc1 (stereo not drawn)	-4%	/	-1%	0%	/	/
COc1cc(OC)c(NC(=O)Nc2sc3nc4n(c(=O)c3c2C)CCC(C)CC4)cc1Cl (stereo not drawn)	7%	/	-4%	1%	/	/
COc1ccc(C(=O)Nc2ccc(C)cn2)c(OC)c1	-2%	4µM*	1%	-1%	4µM*	5%
CCOC(=O)Cc1cc(=O)n2[nH]c(-c3ccccc3)cc2n1	6%[38.3 µM]	-8%	28µM*	-1%	-23%	-9%
CCOC(=O)c1c(NC(=S)Nc2ccc(F)cc2)sc2c1CCC2	13%	?	18%	-1%	10µM*	-6%
COc1cc(NS(=O)(=O)c2ccc(NC(=S)NC(=O)c3sc4ccccc4c3Cl)cc2)nc(OC)n1	1%	?	-2%	0%	-38%	50µM*
CC(=O)/C(=C\Nc1ccc(OCc2ccccc2)cc1)c1ccccc1	2%	14%	-3%	2%	33%	?
Cc1ccc(-c2nc(S(=O)(=O)c3ccc(C)cc3)c(N3CCCCC3)o2)cc1	2%	/	-13%	-1%	/	/
COc1ccc(NC(=O)/C(Cl)=C(/Cl)S(=O)Cc2ccccc2)cn1 (stereo not drawn)	-6%	1.1µM*	1%	0%	1µM*	40µM*
N#Cc1cnc(SCC(=O)Nc2ccccc2C(F)(F)F)nc1N	1%[38.3 µM]	17%	-20%	3%	7%	12%
COc1ccc(-c2cc(C(F)(F)F)c(C#N)c(SCC(=O)Nc3ccc(F)cc3)n2)cc1	1%	/	-4%	15%	/	/
O=C(CCCN1C(=O)S/C(=C\C=C\c2ccccc2)C1=O)Nc1ccc(O)cc1	1%	?	-3%	/	0.32µM*	10%
O=C(CCC1N=C2c3ccccc3N=C(SCc3cccc(F)c3)N2C1=O)NCc1cccs1 (stereo not drawn)	0%	/	-4%	0%	/	/
COc1ccc(OC)c(/C=N\NC(=O)c2ccc(-c3ccccc3)cc2)c1	0%	-13%	28µM*	/	-33%	5%
O=C(N/N=C/c1cc(Br)c(O)c(Br)c1O)c1cccnc1	0%	?	-1%	/	?	-16%
COc1ccccc1N1C(=O)CC(Sc2nc(C)cc(C)n2)C1=O (stereo not drawn)	/	-19%	1%	-2%	11µM*	13%
Cc1ccc(C)c(C(C)NC(=S)NC2CCCCC2)c1 (stereo not drawn)	?	5.6µM*	1%	/	2.5µM*	4%
Cc1cc(C(F)(F)F)c(C#N)c(SCC(=O)Nc2nc3cc(Br)ccc3s2)n1	14µM*	?	/	-3%	-4%	6%
COc1ccc2c(c1)C(=O)[C@H](OC(=O)Nc1cc(OC)c(OC)c(OC)c1)[C@@H](c1ccc(OC)c(Br)c1)O2	/	-1%	/	2%	-9%	-2%
COc1ccc(-c2noc(-c3ccccc3NC(=O)c3cc(OC)c(OC)c(OC)c3)n2)cc1	1%	/	16%	9%	/	/
COc1cc(OC)cc(-c2ncc3ccccn23)c1	4%	-18%	25µM*	0%	4%	-11%
Cc1cc(/C=N/NC(=O)C(=O)N2CCCC2)c(C)n1-c1cccc(Br)c1	1%	-8%	-2%	-1%	2%	-19%
Cc1nc(-c2ccc(S(=O)(=O)N3CCN(c4cccc(Cl)c4)CC3)cc2)co1	1%	/	-14%	2%	/	/
SMILES	PINK1 expr mod	VP16 counter	ClpP mod	Epigenetic reg	RORg inh	Sfp PPTase inh
COc1cc(/C=C2\SC(=S)N(CC(=O)NC3=NCCS3)C2=O)cc(OC)c1OC	28µM*	-24%	/	?	-41%	8%
O=C(NC(=S)Nc1cccc(NC(=O)c2ccccc2Cl)c1)c1cccs1	12%	?	-6%	17%	11µM*	-2%
COC(=O)CC1Oc2ccc(C)cc2-n2cc(-c3ccc(C)cc3)nc21 (stereo not drawn)	2%	/	-3%	-1%	/	/
COc1ccc(NC(=O)C2CC(=O)n3cnnc3S2)cc1 (stereo not drawn)	0%	?	2%	-1%	?	56µM*
COc1ccc(-n2ncc3c(NCCCOC(C)C)ncnc32)cc1	1%	/	?	6%	/	/
S=C(NCc1ccco1)NCc1ccco1	-4%	/	-1%	/	/	/
Cc1ccccc1-c1nc2ccccc2c(=O)n1/N=C/c1ccccc1[N+](=O)[O-]	-1%	-1%	-8%	3%	25%	0.4µM*
Cc1cc(C)nc(N/N=C/c2ccccc2OCc2ccc([N+](=O)[O-])cc2)n1	13%	?	-1%	-1%	14µM*	-3%
CSc1nc2c(c(=O)[nH]c(=O)n2C)n1Cc1ccccc1Cl	8%	-14%	-1%	/	9%	8%
Nc1c(S(=O)(=O)c2cccs2)c2nc3ccccc3nc2n1Cc1ccc2c(c1)OCO2	0%[38.3 µM]	-11%	14µM*	-1%	16%	20%
Cc1cccc(N2CCN(C(=O)Cn3c(=O)c4cccn4c4ccc(F)cc43)CC2)c1C	-1%	/	-2%	-1%	/	/
CCOC(=O)c1c(NC(=O)CS(=O)(=O)c2ccc(C)cc2)sc2c1CCCCC2	-1%	/	-14%	-1%	/	/
COc1cccc(/C=C/C(=O)c2ccc3c(c2)OCCO3)c1OC	-2%	?	/	/	11µM*	-16%
O=C(NCc1ccccc1)c1ccc(CN(c2ccccn2)S(=O)(=O)c2ccccc2)cc1	-1%	-6%	20µM*	0%	36%	3%
C=CCn1c(COc2cccc3ccc(C)nc23)nnc1SCC(=O)OC	-2%	1%	28µM*	0%	-3%	-9%
CC(C)CCN1C(=O)N(c2ccccc2)C(=O)C1CC(=O)Nc1ccc(Cl)cc1 (stereo not drawn)	0%	/	-1%	-1%	/	/
Brc1ccc(-c2ncc3ccccn23)cc1	0%	9%	-6%	6%	-42%	?
Cc1nc(NCc2ccccc2)c2nc(-c3ccccc3)n(CCCN3CCCCC3C)c2n1 (stereo not drawn)	/	-6%	/	5%	-38%	5%
COC(=O)C1=C(C)NC(=S)NC1c1ccc(-c2ccccc2C(=O)OC)o1 (stereo not drawn)	5%	-19%	/	0%	18µM*	?
